Experimental data as given in PubChem BioAssay AID1645883 (National Center for Advancing Translational Sciences (NCATS), 2021).
Where “and” joins values, the source holds several entries; their conditions need not be identical. Equal values may be shown once. Out of some 16,000 compounds screened, about 160 (1%) were called active. Inconclusive results (about 8%) are left out. The sample holds actives, similar compounds and a random draw of the others, so the mix is not that of the screen. Values without a mark were called inactive. The call rests on the fitted dose curve; in most records, active means well fitted activation curve with a large enough effect; inconclusive means small, poorly fitted or top-dose-only effect; inactive means no such curve, though single readings can be large or run the other way.

Target: Rap guanine nucleotide exchange factor 3 (Homo sapiens) (UniProt O95398)
Assay: Validation qHTS for agonist of cAMP-regulated guanine nucleotide exchange factor 3 (EPAC1); further: nearly all actives have a fitted effect of over 70% in size
Conditions: EPAC1 Rap1b BODIPY-GDP exchange, fluorescence; max response: stronger effect = higher value, percent of cAMP control response
Description: Assay Provider (PI): Xiaodong Cheng Ph.D.
The University of Texas Medical Branch, […], TX
In multi-cellular eukaryotic organisms, the effects of cAMP are transduced by two ubiquitously-expressed intracellular cAMP receptors, the classic protein kinase A/cAMP-dependent protein kinase (PKA/cAPK) and the more recently discovered exchange protein directly activated by cAMP/cAMP-regulated guanine nucleotide exchange factor (EPAC/cAMP-GEF). Both PKA and EPAC are ubiquitously expressed in all tissues, and an increase in intracellular cAMP levels will lead to the activation of both PKA and EPAC. Therefore, careful dissections of the individual role and relative contribution of EPAC and PKA within the overall cAMP signaling in various model systems are critical for further elucidating the mechanism of cAMP signaling. To date no EPAC-specific antagonists and agonist, as well as isoform-specific agonists have been reported, and developing EPAC-specific pharmacological probes to determine the physiological functions that EPAC play in the overall cAMP-mediated signaling remains a major challenge within the research field. Furthermore, identified regulators of EPAC may lead to new mechanism-based therapeutic strategies specifically targeting the EPAC / cAMP-signaling components as EPAC has been implicated to play important roles in major human pathological conditions such as diabetes, heart disease, and cancer.
This qHTS will be used to screen the Molecular Libraries Small Molecule Repository (MLSMR) as a concentration-titration series using the NCGC unique quantitative screening (qHTS) platform to find activators for EPAC1. In addition, this assay will also be used as a counterscreen for the EPAC2 qHTS. This fluorescent based assay is developed and validated for EPAC1 that measures exchange using EPAC effector Rap1 complex with BODIPY-GDP, a GDP analog with a tethered fluorophores. Activators are identified by monitoring the change in fluorescence signal as the exchanged free BODIPY-GDP has a reduced fluorescence compared to Rap1-bound BODIPY-GDP. Increase in signal (activation) is the desired outcome for the EPAC1 agonist while no activity in this assay is desired for the EPAC2 agonist counterscreen.
[1] de Rooij, J., Zwartkruis, F. J., Verheijen, M. H., Cool, R. H., Nijman, S. M., Wittinghofer, A., and Bos, J.L. (1998) Nature 396, 474-477.
Briefly, three uL of reagents (100 nM EPAC1, 250 nM RAP1B-BODIPY-GDP, 50 uM GDP) were dispensed into a 1536-well Greiner black solid-bottom medium binding assay plate. Controls and test compounds (23 nL) were transferred to the plate via a Kalypsys pin tool equipped with a 1536-pin array. The plates were centrifuged at 1,000 rpm for 15 seconds followed by 5 minute incubation at room temperature. The assay plates were read at 5 minute intervals for 30 minutes in the ViewLux plate reader using 480nm excitation and 540nm emission filters. The results were normalized to the agonist positive control of 6.5 mM cAMP.
On the % scale 0 is the no-effect control and ±100 the full control effect; potency means the concentration at half of the fitted maximal effect.

Rap guanine nucleotide exchange factor 3 (Homo sapiens), sequence (O95398 whole entry, looked up): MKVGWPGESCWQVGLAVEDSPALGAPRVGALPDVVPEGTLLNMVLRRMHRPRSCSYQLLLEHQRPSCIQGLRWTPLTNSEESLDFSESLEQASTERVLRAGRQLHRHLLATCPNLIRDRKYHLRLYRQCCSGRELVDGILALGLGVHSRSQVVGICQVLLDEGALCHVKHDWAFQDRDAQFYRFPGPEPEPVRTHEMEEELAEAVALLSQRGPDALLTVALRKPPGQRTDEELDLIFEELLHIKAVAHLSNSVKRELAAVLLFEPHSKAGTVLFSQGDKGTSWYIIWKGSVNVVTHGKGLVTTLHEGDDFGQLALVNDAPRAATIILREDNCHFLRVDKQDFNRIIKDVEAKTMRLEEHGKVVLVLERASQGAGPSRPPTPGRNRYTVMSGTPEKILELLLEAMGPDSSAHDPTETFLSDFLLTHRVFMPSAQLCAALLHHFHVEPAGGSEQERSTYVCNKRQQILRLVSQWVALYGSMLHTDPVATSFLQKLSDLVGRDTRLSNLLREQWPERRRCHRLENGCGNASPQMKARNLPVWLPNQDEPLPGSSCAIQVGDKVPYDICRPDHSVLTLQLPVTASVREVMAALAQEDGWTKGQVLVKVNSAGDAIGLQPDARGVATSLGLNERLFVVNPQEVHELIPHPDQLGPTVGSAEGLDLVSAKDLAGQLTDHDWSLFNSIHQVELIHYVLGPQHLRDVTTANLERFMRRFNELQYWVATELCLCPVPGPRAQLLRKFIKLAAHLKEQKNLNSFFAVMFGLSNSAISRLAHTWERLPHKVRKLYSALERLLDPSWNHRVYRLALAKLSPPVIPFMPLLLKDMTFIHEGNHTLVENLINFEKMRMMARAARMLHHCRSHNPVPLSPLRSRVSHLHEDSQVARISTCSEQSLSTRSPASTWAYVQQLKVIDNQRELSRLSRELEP

In order of falling max response:
1. O=c1c(-c2cccs2)nc2cnc(Oc3ccccc3)nc2n1-c1ccccc1  26.8%
2. CN(C)c1ccc(/C=C/c2c3ccccc3nc3ccccc23)cc1  23.9%
3. O=S1(=O)CCOC[C@H](Cc2ccccc2)N1Cc1ccccc1Br  21.5%
4. Cc1[nH]c2c(C(=O)NCC3Cc4cccc(-c5cccnc5)c4O3)cccc2c1C (stereo not drawn)  19.3%
5. NNc1nnc(Cc2ccncc2)c2ccccc12  17.7%
6. Cc1nc2cc(NC(=O)[C@@H]3C[C@@H](Sc4ccccn4)CN3Cc3ccccc3C)ccc2s1  16.2%
7. CCN1CCN(C(=O)N[C@@H](C(=O)N[C@@H]2C(=O)N3[C@@H]2SC(C)(C)[C@H]3C(=O)O)c2ccccc2)C(=O)C1=O  15.9%
8. COC(=O)c1ccccc1-c1cc(C)cc2c1OC(CNC(=O)C1CCOC1)C2 (stereo not drawn)  15.3%
9. CN(Cc1ccco1)c1ncncc1-c1ccoc1  15.3%
10. Nc1nc(/C(=C/CC(=O)O)C(=O)N[C@@H]2C(=O)N3C(C(=O)O)=CCS[C@H]23)cs1  13.2%
11. Cc1cnc(CNc2ncncc2-c2ccccc2Cl)cn1  13%
12. COc1ccccc1C(=O)N[C@@H]1c2ccccc2C2(CCN(Cc3nc(C(C)C)cs3)CC2)[C@H]1O  12.9%
13. O=C(O)CCCCCCCCc1cn(CN2C(=O)c3ccccc3C2=O)nn1  12.5%
14. O=C(c1cc(C(F)(F)F)cc(C(F)(F)F)c1)N1CCC2(CC1)CN(c1ccncc1)C2  12.3%
15. COc1cc(C)c(CN2CCc3nnc(C(C)NC(=O)c4cccnc4)n3CC2)cc1C (stereo not drawn)  12.1%
16. COCCn1c(=O)c(-c2cccs2)nc2cnc(N3CCN(C)CC3)nc21  9.88%
17. CN(C)c1ccc(/C=c2\[nH]c(=O)/c(=C/c3ccc(N(C)C)cc3)[nH]c2=O)cc1  8.62%
18. Cc1csc(-c2nc3ccccc3n2C)n1  8.44%
19. O=c1cc(-c2ccc(O)c(O)c2)oc2cccc(O)c12  8.34%
20. CCC1CN(CCNC(=O)c2cccc(C)n2)Cc2cc(OC)ccc2O1 (stereo not drawn)  8.26%
21. O=S1(=O)CCO[C@H]2Cc3ccccc3[C@H]2N1Cc1ccccc1  7.53%
22. CCN(Cc1ccncc1)C(=O)[C@@H](CO)c1ccccc1  7.04%
23. O=C(C[n+]1cc(Br)cc2ccccc21)c1ccc(F)cc1  6.56%
24. COc1cc2[nH]c(C)c(CCN3CCN(c4ccccc4)CC3)c2cc1OC  5.71%
25. CC1(C)[C@H](O[C@H]2O[C@H](C(=O)O)[C@@H](O)[C@H](O)[C@H]2O[C@@H]2O[C@H](C(=O)O)[C@@H](O)[C@H](O)[C@H]2O)CC[C@@]2(C)[C@H]1CC[C@]1(C)[C@H]2C(=O)C=C2[C@H]3C[C@@](C)(C(=O)O)CC[C@]3(C)CC[C@]21C  5.45%
26. COC(C)C(C(=O)OCC1=CCN2CC[C@H](O)[C@@H]12)C(C)C (stereo partly drawn)  5.22%
27. Cc1noc(C)c1-c1nccc(N2CCOCC2)n1  5.18%
28. Cc1cc(-c2ccnc(-n3ncc(C(=O)NC(C)(C)CO)c3C3CC3)n2)c(C)s1  5.17%
29. Cc1cc(C(=O)NCC2Cc3cccc(-c4cncnc4)c3O2)c(C)o1 (stereo not drawn)  3.15%
30. CNc1cc(-c2c(C)noc2C)ncn1  2.2%
31. CCC1CN(CCNC(=O)c2cccnc2C)Cc2cc(OC)ccc2O1 (stereo not drawn)  1.97%
32. O=C(Nc1ccccc1)N[C@H]1C[C@H](C(=O)O)Nc2cc(Cl)cc(Cl)c21  1.49%
33. COc1cc2c(cc1OC)CC(=O)N(CCCN(C)C[C@H]1Cc3cc(OC)c(OC)cc31)CC2  1.48%
34. CC(=O)Nc1cc(C(=O)N2CCc3c(Cl)cccc3C2)cc2ncn(CCc3ccccn3)c12  1.17%
35. O=C(CCN1Cc2ccccc2OC(c2ccccc2)C1)N[C@@H]1CS(=O)(=O)C[C@H]1O (stereo partly drawn)  0.897%
36. COc1ccccc1-c1cc(NCc2cccs2)ncn1  -0.282%
37. O=C(O)/C(=C/c1c(C(=O)O)[nH]c2cc(Cl)cc(Cl)c12)c1ccccc1  -0.525%
38. CC(Oc1ccccc1)C(=O)N[C@@H]1C(=O)N2[C@@H]1SC(C)(C)[C@@H]2C(=O)O (stereo partly drawn)  -0.674%
39. COc1cccc(Cn2c(=O)cnc3cncnc32)c1  -1.3%
40. Cc1csc(-c2coc3cc(O[C@@H]4O[C@H](CO)[C@@H](O)[C@@H](O)[C@H]4O)ccc3c2=O)n1  -1.66%
41. Cc1ccc(C(=O)Nc2cccc(-c3nc(CNC(=O)c4ccccc4-n4cccn4)c(C)o3)c2)s1  -3.18%
42. COc1ccccc1CNc1ncncc1-c1cccc(NS(C)(=O)=O)c1  -3.54%
43. CCOC(=O)N1CCC(N2CCOc3ccc(CN4CCC(O)(c5cccnc5)CC4)cc3C2)CC1  -5.78%
44. Clc1ccccc1-c1cc(NCCN2CCOCC2)ncn1  -6.13%
45. Cc1c(C(=O)NCC2CCCN(C)C2)cnn1-c1nccc(-c2ccco2)n1 (stereo not drawn)  -6.37%
46. COCCn1c(=O)c(-c2cc(F)cc(F)c2)nc2cncnc21  -6.52%
47. CN(C)c1ccc(CN2CCOc3ccc(CN4CCC(O)(c5cccnc5)CC4)cc3C2)cc1  -6.57%
48. COc1ccc(C2CC(=O)c3c(O)cc(OC4OC(COC5OC(C)C(O)C(O)C5O)C(O)C(O)C4O)cc3O2)cc1O (stereo not drawn)  -7.79%
49. CC(C)C1=CC2=CC[C@@H]3[C@](C)(CO)CCC[C@]3(C)C2CC1 (stereo partly drawn)  -8.55%
50. COCCNc1ccnc(-c2cccc(NS(C)(=O)=O)c2)n1  -9.71%
51. NC(=O)c1sc(-c2ccsc2)cc1N  -9.78%
52. Cc1cn(C2OC[C@@H](O)[C@@H]2CO)c(=O)[nH]c1=O (stereo partly drawn)  -10%
53. COC(=O)[C@@H]1C[C@H](NC(=O)c2ccccc2C(F)(F)F)CN1Cc1cccc(O)c1  -10.1%
54. C=O  -10.7%
55. Cn1c(=O)c(CCc2ccccc2)nc2cnc(Nc3ccccc3)nc21  -11%
56. O=P(O)(O)OC[C@H](O)CO  -11.2%
57. CC1(C)S[C@@H]2[C@H](N=CN3CCCCCC3)C(=O)N2[C@H]1C(=O)O  -11.7%
58. Cc1nc2cnc(Oc3cccc(Cl)c3)nc2n(C2CC2)c1=O  -12.8%
59. CS(=O)(=O)N1CCC2(CC1)CN(Cc1ccccc1)C2  -14.5%
60. COCC(=O)N1CCC2(CCCN(c3ccccc3)C2)CC1  -14.6%
61. COc1ccc(-n2c(=O)c(C)nc3cnc(N4CCOCC4)nc32)cc1  -14.8%
62. Cc1cc[n+](C2CCCCC2)cc1  -16.9%
63. Oc1ccc(Cl)c2c1CCC2  -17.9%
64. CC(=O)OC1CCC2(O)CC1(C)CCC1C2CC1(C)C (stereo not drawn)  -18.2%
65. CC(=O)N1CCC2(CCCN(c3ncccn3)C2)CC1  -18.4%
66. COc1ccccc1-c1nc(NCc2cccs2)c2ccccc2n1  -19.8%
67. O=C(c1cnccn1)N1CCC2(CCCN(Cc3ccccc3)C2)CC1  -21.3%
68. CCCCCCCCCCCC(=O)O[C@H](CC(=O)O)C[N+](C)(C)C  -21.3%
69. COc1ccc(CNc2ncncc2-c2ccccc2OC)c(OC)c1  -21.3%
70. O=c1c(-c2ccc(F)c(F)c2)nc2cncnc2n1-c1ccccc1  -25.2%
71. COCCNc1ncnc2ccc(-c3cccnc3)cc12  -29.2%
72. O=C(c1ccco1)N1CCC[C@@]2(CCN(c3ccccc3)C2)C1  -31.3%
73. O=c1c(O)c(-c2ccc(O)cc2)oc2ccccc12  -32.1%
74. NC(=O)C(=O)N/N=C/c1ccc([N+](=O)[O-])o1  -37.2%
75. CS(=O)(=O)N1CCC2(CCN(c3ccncc3)CC2)CC1  -40.6%
76. COc1ccc2[nH]cc(CCNc3cc(-c4ccccc4CN(C)C)ncn3)c2c1  -42%
77. COc1ccc(C(=O)N2CCC3(CC2)CCN(c2ccccn2)CC3)cc1  -52.8%
78. O=C(c1cnccn1)N1CCC2(CCN(Cc3cc(C(F)(F)F)cc(C(F)(F)F)c3)CC2)CC1  -66.3%
79. CCOC(=O)C[C@H]1c2ccc(C(F)(F)F)cc2S(=O)(=O)N1c1ccccc1  -85%
80. O=c1c(-c2ccc(F)cc2)nc2cnc(N3CCOCC3)nc2n1-c1ccccc1  -86.9%
81. C=C1CC[C@H](O)CC1=C/C=C1\CCC[C@]2(C)[C@@H]([C@H](C)/C=C/[C@H](C)C(C)C)CC[C@@H]12  -127%

With `CN(C)c1ccc(/C=C/C=C/c2ccnc3ccccc23)cc1` the Potency was 112 µM (active).
In the case of `Cc1cc2nc3c(=O)[nH]c(=O)nc-3n(C[C@H](O)[C@H](O)[C@H](O)CO)c2cc1C`, the Potency was 100 µM (active).

In the case of `C#CCCCCCCCCCCCCCCCC(=O)O`, the max response was -16.8% and -0.644%.
In the case of `CC(C)(C)NCC(O)COc1cccc2[nH]c(=O)[nH]c12` (stereo not drawn), the max response was -8.93% and -6.11%.
For `CC(N)=NCc1cccc(CN)c1`, the max response was 8.83% and -11.8%.
`N#C/C(=C\c1ccc(O)c(O)c1)C(N)=O` was tested, and the max response was -9.7% and -17.1%.
For `O=c1[nH]c(=O)c2nc3ccccc3nc2[nH]1`, the max response was -1.62% and 3.86%.
